This is part of a sample that, as a whole, favours compounds with a hit. Of some 83,000 tested, about 20% had one in any assay.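 Assay: single dose, 48 h. Readout: percent growth (0 = no net growth; negative = cell death). Active: <10.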 Values without a mark were called inactive. Active and inactive are the calls of the source.
Assays:
Assay in all cases: NCI-60 one-dose screen, 48 h (100 = growth as untreated, 0 = no growth, -100 = all killed)
Details in all cases: 10 µM unless noted
SK-MEL-2 melanoma = tested on: SK-MEL-2 melanoma
EKVX NSCLC = tested on: EKVX NSCLC
SN12C renal = tested on: SN12C renal
UO-31 renal = tested on: UO-31 renal
TK-10 renal = tested on: TK-10 renal
ACHN renal = tested on: ACHN renal
CAKI-1 renal = tested on: CAKI-1 renal
A498 renal = tested on: A498 renal
CCRF-CEM leukemia = tested on: CCRF-CEM leukemia
MOLT-4 leukemia = tested on: MOLT-4 leukemia
SR leukemia = tested on: SR leukemia
RPMI-8226 leukemia = tested on: RPMI-8226 leukemia
OVCAR-8 ovarian = tested on: OVCAR-8 ovarian
OVCAR-5 ovarian = tested on: OVCAR-5 ovarian
SK-OV-3 ovarian = tested on: SK-OV-3 ovarian
IGROV1 ovarian = tested on: IGROV1 ovarian
OVCAR-3 ovarian = tested on: OVCAR-3 ovarian
HS 578T breast = tested on: HS 578T breast
NCI/ADR-RES ovarian = tested on: NCI/ADR-RES ovarian
OVCAR-4 ovarian = tested on: OVCAR-4 ovarian

Structure (SMILES) | growth (SK-MEL-2 melanoma) | growth (EKVX NSCLC) | growth (SN12C renal) | growth (UO-31 renal) | growth (TK-10 renal) | growth (ACHN renal) | growth (CAKI-1 renal) | growth (A498 renal) | growth (CCRF-CEM leukemia) | growth (MOLT-4 leukemia) | growth (SR leukemia) | growth (RPMI-8226 leukemia) | growth (OVCAR-8 ovarian) | growth (OVCAR-5 ovarian) | growth (SK-OV-3 ovarian) | growth (IGROV1 ovarian) | growth (OVCAR-3 ovarian) | growth (HS 578T breast) | growth (NCI/ADR-RES ovarian) | growth (OVCAR-4 ovarian)
O=C1Nc2ccc(I)cc2C1=O | 85.4% | 102% | 98% | 77.9% | 140% | 103% | 64.5% | 122% | 119% | 102% | 100% | 144% | 90.7% | 98.6% | 108% | 46.6% | 74.7% | 97.8% | 97.2% | –
Cc1ccc(C(C(N)=O)C(C(N)=O)c2ccccc2)cc1 (configuration not stated) | 105% | 113% | 112% | 108% | 101% | 115% | 101% | 116% | 93.4% | 100% | 92% | 95.4% | 103% | 114% | 114% | 105% | – | 124% | 122% | 115%
N#Cc1cnc(NCCc2ccncc2)nc1-n1cnc2ccccc21 | 34.6% | 72.6% | 65.1% | 33.3% | 20.4% | 26.1% | 8.54% (active) | 29.6% | 77.2% | 47.3% | 35.4% | 65.3% | 54% | 66.9% | 25.5% | 29.1% | – | 72.1% | 64.9% | 74.2%
CC1(C)c2[nH]c3ccccc3c2C[C@]2(C)[C@H]3CC=C4[C@@H]5C[C@@](C)(C(N)=O)CC[C@]5(C)CC[C@@]4(C)[C@]3(C)CC[C@@H]12 | 80.3% | 31.9% | 61.8% | 47.3% | 84.2% | 45.7% | 57.7% | 67.9% | 54.7% | 51.2% | 34.3% | 38.3% | 50.8% | 102% | 70.1% | 74.4% | – | 91.5% | 67.5% | 32.4%
COc1ccc(C(=O)Nc2cccc(C3CC(=O)c4c(cc(OC)c(OC)c4OC)O3)c2)cc1 (configuration not stated) | -11.9% (active) | 45% | 31.2% | 33.7% | 40.3% | 40.8% | 33.3% | -2.96% (active) | 9.44% (active) | 14.3% | 13.3% | 11.2% | 17.7% | 46% | 20.6% | 36% | 1.51% (active) | 5.72% (active) | 8.74% (active) | –
O=C(Nc1nc2ccc(F)cc2s1)c1cccnc1Nc1ccc(Cl)cc1 | 54.4% | 9.81% (active) | 17.9% | 56.2% | 27.4% | 38.8% | 20.2% | 17.9% | 5.11% (active) | 16.6% | 29.5% | 25% | 47.3% | 90.9% | 58% | 39.9% | 13.6% | 39.6% | 10.5% | –
CCC(=C(c1ccc(OCCN2CCCC2)cc1)c1ccc(OCCN2CCCC2)cc1)c1ccc(Cl)cc1 | -28.2% (active) | 92.7% | -62.9% (active) | -73.4% (active) | -12.5% (active) | -84.6% (active) | -58.7% (active) | 46.8% | -38.7% (active) | -27.2% (active) | -40.5% (active) | -44.1% (active) | -7.08% (active) | 19.5% | 84.8% | -20.2% (active) | – | -47.4% (active) | 10.5% | -43.4% (active)
CCCC(=O)NC(c1ccc2c(c1)OCO2)c1ccc2cccnc2c1O (configuration not stated) | 46% | 19.1% | 23.9% | -23.2% (active) | 25.8% | 5.12% (active) | 6.21% (active) | 12.9% | 4.72% (active) | 2.22% (active) | -16.1% (active) | 13.1% | 9.28% (active) | 34.2% | 14.8% | 5.54% (active) | 36.9% | 58.6% | 3.18% (active) | –
C=C(CNCCc1ccc(O)cc1)[C@@H]1CC[C@]2(CO)CC[C@]3(C)[C@H](CC[C@@H]4[C@@]5(C)CCC(NCCO)C(C)(C)[C@@H]5CC[C@]43C)[C@@H]12 (some centres not stated) | -81% (active) | -52.1% (active) | -70.3% (active) | -96.1% (active) | -80.6% (active) | -60.8% (active) | -77.2% (active) | 69.3% | -19.7% (active) | -19.2% (active) | -42.3% (active) | -45.9% (active) | -49.7% (active) | – | 86.4% | -37.1% (active) | -41.7% (active) | -61.1% (active) | 53.8% | –
O=C1c2cccnc2C(=O)c2c1c(C(=O)NCCCN1CCCCC1)c1ccccn21 | -40.3% (active) | -100% (active) | -65.1% (active) | -34.5% (active) | -1.12% (active) | -45.2% (active) | -14.6% (active) | -78.1% (active) | -25.6% (active) | -43.9% (active) | – | -10.9% (active) | -13.3% (active) | -0.385% (active) | -15.7% (active) | -43.4% (active) | -34.8% (active) | 36.3% | -15.5% (active) | -88% (active)
COc1ccc2c(O)c(/C=C3\N=Nc4ncccc43)oc2c1C[C@H]1CCNC[C@H]1F | -6.33% (active) | 5.31% (active) | 7.25% (active) | 4.13% (active) | 19.8% | 4.51% (active) | 6% (active) | -41.8% (active) | -3.17% (active) | -34.3% (active) | -40.2% (active) | 9.58% (active) | 5.11% (active) | – | 21% | 2.29% (active) | 1.29% (active) | -6.5% (active) | 31.3% | 2.83% (active)
COC(C(=O)[C@@H](O)[C@@H](C)O)[C@@H]1Cc2cc3cc(O[C@H]4C[C@@H](O[C@H]5C[C@@H](O)[C@H](O)C(C)O5)[C@H](O)C(C)O4)c(C)c(O)c3c(O)c2C(=O)[C@H]1O[C@H]1C[C@@H](O[C@H]2C[C@@H](O[C@H]3C[C@@H](O)[C@H](OC)C(C)O3)[C@@H](O)C(C)O2)[C@H](O)C(C)O1 (some centres not stated) | -43.7% (active) | 12.3% | 15.9% | -8.18% (active) | -2% (active) | 4.45% (active) | 13.7% | -47.5% (active) | 9.56% (active) | -6.79% (active) | 3.51% (active) | 0.837% (active) | 7.56% (active) | – | 19.1% | 16.9% | – | 20.3% | 59.5% | 11.8%
N#CC1CCc2c(c(-c3cn[nH]c3C(F)(F)F)nc3c(F)cc4[nH]ncc4c23)C1 (configuration not stated) | -34.6% (active) | 57.4% | 25.7% | 56.8% | 19.4% | 62.9% | 25.6% | -23.3% (active) | 29.2% | 19.8% | – | 34.6% | 43% | 63.2% | -1.91% (active) | -4.43% (active) | 16.6% | -8.7% (active) | 92.4% | 59.7%
Fc1cc2c(cc1Cl)N(c1ncnc3ccc(-c4cnc5[nH]ncc5c4)cc13)CC2 | 91.4% | 41.9% | 47.6% | 21.8% | 54.6% | 30.9% | 38.7% | -6.52% (active) | 71.1% | 60.1% | 57.1% | 60.3% | 60.9% | – | 50.8% | 13.2% | 60.4% | 25.9% | 65.2% | 66.4%
COc1ccc(C2=Nc3c/c(=C\c4c(O)[nH]c5ccc(Cl)cc45)ccc3=N2)cc1 | 20.1% | 56.6% | 73.4% | 59% | 82.5% | 70.1% | 51.3% | 25.9% | 8.54% (active) | 19.9% | – | 22.7% | 51.7% | 82.9% | 64.6% | 75.3% | 32.7% | 41.8% | 12.7% | 64.2%
CN1CCN(c2ccc(NC(=O)c3nc4ccc5[nH]ncc5c4c4c3CCCC4)cc2C(F)(F)F)CC1 | 88.2% | 88.2% | 32.6% | 64.3% | 109% | 15.2% | 19.4% | 82.4% | 5.81% (active) | 36.1% | 13.6% | 24.1% | 3.3% (active) | – | 100% | 4.75% (active) | 11.5% | 77.6% | 70% | 65.2%

Source: PubChem BioAssay (NCI)
